GLS inhibitor: glutaminase GLS (human) inhibition; O94925; GLS enzymatic activity, qHTS titration; Potency, µM (doses to about 45.5 µM), for the others: at the highest dose activity change, negative = inhibition, actives largely listed as inhibitors; 0.21% of 410,000 active; further: on the % scale 0 is the no-effect control and ±100 the full control effect
Target sequence (O94925 whole entry, looked up): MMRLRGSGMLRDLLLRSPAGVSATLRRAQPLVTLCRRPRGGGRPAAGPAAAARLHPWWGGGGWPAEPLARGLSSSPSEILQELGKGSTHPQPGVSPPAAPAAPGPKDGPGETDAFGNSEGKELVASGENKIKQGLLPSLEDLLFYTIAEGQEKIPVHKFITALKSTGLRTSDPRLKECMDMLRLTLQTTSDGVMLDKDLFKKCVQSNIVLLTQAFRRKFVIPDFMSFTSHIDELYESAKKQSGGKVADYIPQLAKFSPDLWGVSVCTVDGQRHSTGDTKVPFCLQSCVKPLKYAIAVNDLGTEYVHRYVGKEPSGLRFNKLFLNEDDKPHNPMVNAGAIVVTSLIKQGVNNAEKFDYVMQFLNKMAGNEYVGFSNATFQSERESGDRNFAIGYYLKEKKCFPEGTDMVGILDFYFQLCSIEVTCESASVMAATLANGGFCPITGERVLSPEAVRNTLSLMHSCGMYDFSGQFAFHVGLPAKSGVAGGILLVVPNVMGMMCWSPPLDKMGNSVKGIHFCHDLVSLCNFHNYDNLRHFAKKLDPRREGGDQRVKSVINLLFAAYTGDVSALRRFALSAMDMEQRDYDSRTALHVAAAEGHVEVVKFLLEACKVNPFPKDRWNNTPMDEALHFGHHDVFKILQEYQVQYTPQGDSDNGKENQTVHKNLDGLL
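Assay buffer: 45 mM KH2PO4 pH 8.2, 0.02% Tween-20. hKGA acts on L-glutamine (1 mM solution added); product glutamate is reported by an oxidase/peroxidase Amplex Red coupling, with fluorescence taken at baseline and 30 min.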
JMJD2A Tudor inh: inhibitors of human JMJD2A Tudor domain. O75164. AlphaScreen JMJD2A-Tudor / H3K4me3 peptide binding. Potency, µM (doses to about 114 µM), for inactives: top-dose activity change, negative = inhibition, actives largely listed as inhibitors. 4.4% of 390,000 active. AID 504339; further: on the % scale 0 is the no-effect control and ±100 the full control effect; nearly all actives have a fitted effect of over 50% in size
HP1b binding inh: HP1-beta chromodomain-methylated histone interaction inhibition | Potency, µM (doses to about 114 µM), for the others: top-dose activity change, negative = inhibition, usual class: inhibitors | 0.56% of 390,000 active | AlphaScreen HP1-beta / biotin-H3K9me3 peptide binding | AID 540317; further: nearly all actives have a fitted effect of over 70% in size
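AlphaScreen: HP1-beta (50 nM) preformed 30 min with biotin-H3(1-18)K9me3 peptide (50 nM) in PBS pH 7.4, 0.01% Tween-20. Compound added for 30 min at RT, then streptavidin donor/nickel chelate acceptor beads (10 ug/mL) for 30 min.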
G9a block: blocks human histone lysine methyltransferase G9a | Q96KQ7 | G9a H3K9 monomethylation, AlphaScreen, 2 h | Potency, µM (doses to about 102 µM), inactives show at the highest dose activity, negative = inhibition, actives largely listed as inhibitors | 8.8% of 350,000 active | AID 504332; further: on the % scale 0 is the no-effect control and ±100 the full control effect; nearly all actives have a fitted effect of over 75% in size
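AlphaScreen read-out: biotin-H3K9 peptide (500 nM) methylation by 20 nM enzyme with 20 uM SAM, 2 h at room temperature after 15 min compound preincubation; anti-monomethyl H3K9 antibody plus donor/acceptor beads, 10 min dark.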
BAZ2B inh: blocks human BAZ2B | Potency, µM (doses to about 114 µM), for inactives: at the highest dose activity change, negative = inhibition, actives largely listed as inhibitors | AlphaScreen BAZ2B-H3K14Ac peptide displacement | 4.4% of 360,000 active | AID 504333 | Q9UIF8; further: on the % scale 0 is the no-effect control and ±100 the full control effect; nearly all actives have a fitted effect of over 60% in size
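Compounds, titrated to a top concentration of 110 uM, were incubated 30 min at room temperature with preformed BAZ2B/acetyl-K14 H3 peptide complex (50 nM each). Proximity signal was measured by AlphaScreen after 20 min with beads.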
The depositor's hits bear a star; [ ] = dose if it differs, or a comment. Hits are enriched below; roughly 10% of the tested compounds scored in any of these assays. The call rests on the fitted dose curve; in most records, active means well fitted curve in the direction sought with a large enough effect; inconclusive means small, poorly fitted or top-dose-only effect, or another doubt; inactive means no such curve, though single readings can be large; an effect the other way counts as inactive or inconclusive. Potency means the concentration at half of the fitted maximal effect.

How did CSc1ccc(CN2CCN(C(=O)Cc3ccccc3)CC2)cc1 do in these assays?
GLS inhibitor: 0.3%; JMJD2A Tudor inh: 20µM*; HP1b binding inh: inconclusive

How did CC1=C(C(=O)O)N2C(=O)[C@@H](NC(=O)CCCC(=O)O)[C@H]2SC1 do in these assays?
GLS inhibitor: 0.6%; JMJD2A Tudor inh: -34.0%; HP1b binding inh: 54.7%; G9a block: -131.9%[59 µM]; BAZ2B inh: -7.5%

How did COc1cccc(CCNCc2ccc(SC)cc2)c1 do in these assays?
GLS inhibitor: -13.2%; JMJD2A Tudor inh: 25.1µM*; HP1b binding inh: inconclusive; G9a block: 3.16µM*; BAZ2B inh: 50.1µM*

What do the screens show for `Cc1cc(C)c(-n2c(O)c(C=NCCN3CCOCC3)c(=O)[nH]c2=O)c(C)c1`?
GLS inhibitor: -0.5%; JMJD2A Tudor inh: 1.6%; HP1b binding inh: 56.8%; G9a block: -5.1%; BAZ2B inh: -1.6%

What do the screens show for `O=C(Cn1ncc2c3ccccc3n(Cc3ccc(F)cc3)c2c1=O)N1CCC2(CC1)OCCO2`?
GLS inhibitor: 9.1%; JMJD2A Tudor inh: -22.2%; HP1b binding inh: 10.6%; G9a block: -16.9%[59 µM]; BAZ2B inh: 1.9%

What do the screens show for `COc1ccc(CN2CC=C(c3ccc(F)cc3)CC2)cc1Br`?
GLS inhibitor: -2.7%; JMJD2A Tudor inh: -15.9%; HP1b binding inh: 88.0%; G9a block: 21.0%; BAZ2B inh: -28.9%

What do the screens show for `Cc1cccc(-n2c(C)nc3ccccc3c2=O)c1C`?
GLS inhibitor: 8.8%; JMJD2A Tudor inh: -23.5%; HP1b binding inh: 11.5%; G9a block: -8.1%[0.501 µM]; BAZ2B inh: 13.3%

How did COc1nc(NCC2CCCO2)nc(N2CC3CC(C2)c2cccc(=O)n2C3)n1 (centres undefined) do in these assays?
GLS inhibitor: -7.4%; JMJD2A Tudor inh: 3.1%; HP1b binding inh: 37.4%; G9a block: -9.6%[12.7 µM]; BAZ2B inh: -0.8%

How did C=CCC1(C(C)CCC)C(=O)NC(=O)NC1=O (centres undefined) do in these assays?
GLS inhibitor: -12.5%[99.4 µM]

Results for COc1ccc2c(c1)CC1(CN2C)C(=O)NC(=O)N(c2ccc(F)cc2)C1=O (centres undefined) ?
GLS inhibitor: 6.3%; JMJD2A Tudor inh: -21.6%; HP1b binding inh: 55.3%; G9a block: 20µM*; BAZ2B inh: 4.3%

What do the screens show for `CN(C)c1ccc(C=C2C(=O)NC(=S)NC2=O)cc1`?
GLS inhibitor: 115.9%; JMJD2A Tudor inh: 50.1µM*; HP1b binding inh: -2.6%

Results for CSc1ncc(/C=C2/C(=O)NC(=O)N(C3CCCCC3)C2=O)cn1 ?
GLS inhibitor: inconclusive; JMJD2A Tudor inh: inconclusive; HP1b binding inh: -19.8%; G9a block: inconclusive; BAZ2B inh: inconclusive

How did Cc1cc(S(=O)(=O)NCC(C)C)ccc1OCC(=O)N1CCN(Cc2ccccc2)CC1 do in these assays?
GLS inhibitor: -8.8%; JMJD2A Tudor inh: -16.4%; HP1b binding inh: -0.7%; G9a block: -40.5%[12.7 µM]; BAZ2B inh: -4.9%

Results for CN1CCN(/N=C/c2c(O)n(Cc3ccc(F)cc3)c(=O)[nH]c2=O)CC1 ?
GLS inhibitor: -0.7%; JMJD2A Tudor inh: -10.3%; HP1b binding inh: 24.1%; G9a block: 56.2µM*; BAZ2B inh: -21.4%

How did C=CCn1c(O)c(C(CC)=Nc2ccccc2NC(=O)CC)c(=O)[nH]c1=O do in these assays?
GLS inhibitor: 4.8%; JMJD2A Tudor inh: -11.1%; HP1b binding inh: 33.8%; G9a block: inconclusive; BAZ2B inh: inconclusive

Results for CCOc1ccc(N=C2SCCCN2C)cc1 ?
GLS inhibitor: -5.0%; JMJD2A Tudor inh: inconclusive; HP1b binding inh: 5.3%; G9a block: 3.55µM*; BAZ2B inh: -3.9%

Results for COc1ccc(N/N=C/c2c(O)n(-c3ccc(C)c(C)c3)c(=O)[nH]c2=O)cc1 ?
GLS inhibitor: 27.3%; JMJD2A Tudor inh: 35.5µM*; HP1b binding inh: -13.5%; G9a block: 1µM*; BAZ2B inh: -35.7%

How did CN[C@@H](C)[C@H](O)c1ccccc1 do in these assays?
G9a block: 0.0447µM*

What do the screens show for `O=C(CCN1CCOCC1)Nc1ccc(Br)cc1C(=O)c1ccccc1`?
GLS inhibitor: 7.7%; JMJD2A Tudor inh: -25.6%; HP1b binding inh: 32.8%; G9a block: 35.5µM*; BAZ2B inh: -31.1%

Results for S=c1[nH]nc(-c2ccn[nH]2)n1-c1ccccc1Cl ?
GLS inhibitor: 14.3%; JMJD2A Tudor inh: 20µM*; HP1b binding inh: inconclusive; G9a block: 3.16µM*; BAZ2B inh: 50.1µM*

How did CCN1C(=O)/C(=C\c2ccc([N+](=O)[O-])s2)C(=O)NC1=S do in these assays?
G9a block: 2.82µM*; BAZ2B inh: 10µM*

What do the screens show for `CCN1C(=O)/C(=C/c2ccc3c(c2)CCN3CCCCl)C(=O)NC1=S`?
GLS inhibitor: 1.3%; JMJD2A Tudor inh: 35.5µM*; HP1b binding inh: inconclusive; G9a block: inconclusive; BAZ2B inh: 39.8µM*

Results for C#CCOc1cc(C2C3=C(COC3=O)Nc3cc4c(cc32)OCO4)ccc1OC (centres undefined) ?
GLS inhibitor: inconclusive; JMJD2A Tudor inh: -13.0%; HP1b binding inh: 22.5%; G9a block: 6.5%; BAZ2B inh: -13.5%

Results for CN1CCN(/N=C/c2c(O)n(C)c(=O)n(C)c2=O)CC1 ?
GLS inhibitor: 43.6%; JMJD2A Tudor inh: -8.1%[57.1 µM]; HP1b binding inh: 17.6%; G9a block: 28.2µM*; BAZ2B inh: -11.8%

Results for C=CCN1C(=O)NC(=O)/C(=C/c2ccc(OC)c(COc3ccc(NC(C)=O)cc3)c2)C1=O ?
GLS inhibitor: -1.7%; JMJD2A Tudor inh: -23.1%; HP1b binding inh: 29.7%; BAZ2B inh: -8.9%

Results for Cn1c(O)c(/C=N/Nc2ccccc2)c(=O)n(C)c1=O ?
GLS inhibitor: -10.5%; JMJD2A Tudor inh: inconclusive; HP1b binding inh: 18.5%; G9a block: 3.98µM*; BAZ2B inh: -23.5%

How did CN(C)CCN(CC1CCCN(Cc2ccccc2F)C1)C(=O)Cc1ccccc1F (centres undefined) do in these assays?
GLS inhibitor: 1.0%; JMJD2A Tudor inh: -11.6%; HP1b binding inh: 31.7%; G9a block: -11.7%; BAZ2B inh: -27.8%

What do the screens show for `Cc1ccc(CN2CCN(Cc3ccccc3)CC2)cc1`?
GLS inhibitor: 20.9%; JMJD2A Tudor inh: -17.7%; HP1b binding inh: 11.4%; BAZ2B inh: inconclusive

What do the screens show for `C=CCN1C(=O)NC(=O)/C(=C/c2ccc(OC)c(CSc3ccccn3)c2)C1=O`?
GLS inhibitor: 31.7%; JMJD2A Tudor inh: 79.4µM*; HP1b binding inh: 55.4%; G9a block: 11.2µM*; BAZ2B inh: 14.1%[57.1 µM]

Results for O=[N+]([O-])/C=C/c1ccc2c(c1)OCO2 ?
G9a block: 2.12µM*
